ClpP mod: qHTS Assay for Activators of ClpP; ATP-dependent Clp protease proteolytic subunit (Bacillus subtilis (strain 168)), P80244; purified B. subtilis ClpP, FRET peptide cleavage, 20 min; Potency, µM (titrated, usually from 57.5 µM), for the others: at the top dose activity change, negative = active; hit rate 1.9% among 340,000; AID 651965, 2013; active = well fitted falling curve with a large enough effect; inconclusive = small, poorly fitted or top-dose-only effect; inactive = no such curve, though single readings can be large or run the other way; also: the source files actives as falling curves though it sought activators and does not explain the sign; nearly all actives have a fitted effect of over 65% in size
Target sequence (P80244 whole entry, looked up): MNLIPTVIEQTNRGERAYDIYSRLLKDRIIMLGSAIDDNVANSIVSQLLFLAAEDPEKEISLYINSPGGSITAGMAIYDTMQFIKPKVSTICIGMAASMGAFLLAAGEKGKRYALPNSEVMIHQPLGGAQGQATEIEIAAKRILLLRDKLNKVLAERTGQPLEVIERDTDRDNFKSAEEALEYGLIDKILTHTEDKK
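FRET quenching reversal measured ClpP activation: 10 microg/mL B. subtilis ClpP at pH 8 with the FRET-FV decapeptide, read at 430 nm after 320 nm excitation. The 20-min minus 0-min signal was scaled between DMSO/no-enzyme wells and ADEP (5.8 microM final).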
RORg inh: blocks mouse ROR gamma transcriptional activity; Drosophila S2 Gal4-RORgamma UAS-luciferase reporter, 20 h; P51450; hit rate 5.4% among 310,000; Potency, µM (series often up to 53.6 µM), for the others: at the top dose activity change, negative = inhibition, usual class: inhibitors; also: % is scaled to controls: 0 for no effect and ±100 for the full control effect; nearly all actives have a fitted effect of over 60% in size
Target sequence (P51450 whole entry, looked up, the tested form may be a part): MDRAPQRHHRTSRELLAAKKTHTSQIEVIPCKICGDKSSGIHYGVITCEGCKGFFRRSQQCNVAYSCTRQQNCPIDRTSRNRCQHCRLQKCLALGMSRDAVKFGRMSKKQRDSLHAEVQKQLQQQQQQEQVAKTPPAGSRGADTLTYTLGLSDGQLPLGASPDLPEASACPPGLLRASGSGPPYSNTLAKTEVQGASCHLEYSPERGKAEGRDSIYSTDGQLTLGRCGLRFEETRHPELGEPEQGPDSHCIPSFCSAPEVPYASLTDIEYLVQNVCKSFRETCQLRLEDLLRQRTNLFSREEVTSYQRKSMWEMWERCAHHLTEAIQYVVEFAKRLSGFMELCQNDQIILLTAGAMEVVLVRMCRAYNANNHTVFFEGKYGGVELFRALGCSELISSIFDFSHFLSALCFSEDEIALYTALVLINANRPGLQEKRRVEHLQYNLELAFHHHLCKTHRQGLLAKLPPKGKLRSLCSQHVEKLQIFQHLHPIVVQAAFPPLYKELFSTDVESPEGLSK
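Schneider cells (Drosophila), stable Gal4 DBD–ROR gamma + UAS-luc; 1 hr cmpd preincubation; Cu2+ induction 700 uM final; 20 hr ambient; luminescence.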
PINK1 expr mod: changes PINK1 expression. PINK1 immunofluorescence, high-content cytometry, 24 h. Potency, µM (highest dose often 76.6 µM), for inactives: top-dose activation (PINK1 increase), actives largely listed as activators. hit rate 0.2% among 410,000. AID 624263; active = well fitted activation curve with a large enough effect; inconclusive = small, poorly fitted or top-dose-only effect; cell line not stated here; also: % of control where 0% means no effect; nearly all actives have a fitted effect of over 65% in size
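Stable cell line, 250 cells/well, 12 h attachment; compounds pinned at 5 concentrations, 24 h; CCCP control. Fixed with nuclear dye, primary antibodies 12 h at 10 degrees C, secondary plus cell stain; laser-scanning cytometer read.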
VP16 counter: inhibits Gal4-VP16 luciferase reporter, ROR gamma counter-screen | Drosophila S2 Gal4-VP16 UAS-luciferase, luminescence, 20 h | Potency, µM (series often up to 53.6 µM), for the others: at the highest dose activity, negative = inhibition, actives largely listed as inhibitors | hit rate 3.5% among 310,000;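 also: Gal4-VP16 expression switched on by copper sulfate through the metallothionein promoter; % is scaled to controls: 0 for no effect and ±100 for the full control effect; nearly all actives have a fitted effect of over 50% in size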
Sfp inh: inhibitors of Bacillus subtilis Sfp phosphopantetheinyl transferase | Q9F4F7 | Biochemical Sfp PPTase activity, qHTS | Potency, µM, inactives show largest response in the series, negative = inhibition, usual class: inhibitors | hit rate 3.5% among 310,000 | AID 1490;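 also: the enzyme is Sfp with the accession as filed and its product quenches rhodamine fluorescence; 0% = enzyme reaction without inhibitor and -100% = no enzyme wells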
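With Hepes-Na pH 7.6 buffer containing 10 mM MgCl2, Sfp (15 nM) modified BHQ-2-YbbR (12.5 uM) using rhodamine-CoA (5 uM). Two reads 30 minutes apart at 525/598 nm yielded each well's rate.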
Epigenetic derep: epigenetic control regulation, reporter derepression. murine LDR cells, GFP reporter derepression, 30 h. Potency, µM (titrated, usually from 53.9 µM), for inactives: at the top dose GFP activation, actives largely listed as activators. hit rate 0.2% among 280,000; also: % of control where 0% means no effect; nearly all actives have a fitted effect of over 60% in size
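Readout is the number of GFP-expressing murine LDR cells, counted by cytometry following washing. Cells were treated with compound for 30 h at 37 C; the stably integrated CMV-GFP locus is normally silent.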
Numbers without * were called inactive; ? = inconclusive; · = no result shown; [ ] = remark or other dose. The list is not random: actives were taken first. Their share in the collection is about 8.1%. Unless noted, calls follow the shape of the dose curve; as a rule, active = well fitted curve in the direction sought with a large enough effect; inconclusive = small, poorly fitted or top-dose-only effect, or another doubt; inactive = no such curve, though single readings can be large; an effect the other way counts as inactive or inconclusive. Potency is read from the fitted curve at half-maximal effect.

SMILES	ClpP mod	RORg inh	PINK1 expr mod	VP16 counter	Sfp inh	Epigenetic derep
COc1ccc(-c2nc(CSCC(=O)NCCC3=CCCCC3)c(C)o2)cc1OC	25µM*	?	2%	4%	-1%	-2%
O=[N+]([O-])c1ccc(-c2csc3[n+]2CCS3)cc1	1%	13%	0%	17%	11µM*	0%
CCn1c(C)nc2cc(-c3nc4n(n3)Cc3ccccc3-4)ccc21	?	0.89µM*	2%	0.045µM*	27%	-3%
Cc1ccc(C)c(NC(=O)c2cc(S(=O)(=O)N3CCN(c4cccc(Cl)c4)CC3)ccc2F)c1	-11%	·	1%	·	·	0%
COc1ccc(NC(=S)NC(NC(=O)c2cccc(Cl)c2)C(Cl)(Cl)Cl)c([N+](=O)[O-])c1 (stereo unspecified)	2%	?	?	?	16%	0%
Cc1cccc(C)c1OCc1cc(=O)n2ccsc2n1	-12%	·	1%	·	·	2%
S=c1[nH]nc(Nc2ccccc2Cl)s1	·	7.9µM*	2%	0%	-93%	1%
Cc1cnc(C(=O)Nc2nccs2)cn1	1%	3.5µM*	-1%	11µM*	-88%	-1%
CCn1cc(C(=O)OCC(=O)Nc2cc(Cl)ccc2C)c(=O)c2ccc(C)nc21	1%	·	3%	·	·	-1%
CN=C1C=CC(=C(c2ccc(N(C)C)cc2)c2ccc(N(C)C)cc2)C=C1	·	?	·	2.5µM*	45µM*	·
Cc1cccc(Cn2ccn(Cc3ccc(Cl)cc3)c(=O)c2=O)c1	-1%	·	1%	·	·	0%
CN1CCN(C2=Cc3ccccc3Sc3cc(F)c(Cl)cc32)CC1	-4%	?	8%	?	?	-5%
CC1C/C(=C\c2cccnc2)C(=O)/C(=C/c2cccnc2)C1 (stereo unspecified)	1%	1.1µM*	-2%	0.63µM*	?	0%
CCCC[C@@H]1CNC(=S)N1CCCc1cc(OC)c(OC)c(OC)c1	1%	8.9µM*	-1%	?	14%	-1%
CN=C(c1ccco1)n1c(=S)nc(-c2ccco2)n(C)c1=S	-1%	-21%	2%	6%	18µM*	1%
CCCOc1ccc(-c2nnc(-c3ccncc3)o2)cc1	?	10%	-1%	4%	3%	0%
COc1cc2c(cc1OC)C(c1ccccc1)N(C(=O)CCl)CC2 (stereo unspecified)	0%	25µM*	-2%	?	2%	-1%
Cc1nc2c(c(C)nn2C(C)(C)C)c(C)c1CCC(=O)Nc1ccc(Br)cc1Br	-8%	·	3%	·	·	0%
Cc1cccc(-n2c(-c3ccccc3)cn3c4c(=O)[nH]c(=O)n(C)c4nc23)c1	-1%	·	-1%	·	·	-1%
Cc1ccc(NC(=O)CCCn2c(=O)c3cccn3c3cccnc32)c(Cl)c1	-8%	·	1%	·	·	-1%
C=CCNC(=S)NNC(=O)c1csc(C)c1C	-4%	?	-1%	7.9µM*	-4%	11%
COc1cccc(C(=O)Nc2cc(-c3cn4cccnc4n3)ccc2C)c1OC	5%	·	1%	·	·	0%
Cc1c(C(=O)OCC(=O)Nc2ccc(S(N)(=O)=O)cc2)oc2c1ccc1ccccc12	0%	35%	6%	?	13%	0%
Fc1cccc(/C=N/Nc2nccnc2Cl)c1	-2%	-3%	-2%	4%	13%	·
O=C(COc1ccc(Br)cc1)NNC(=S)NCc1ccccc1	·	?	1%	?	23%	·
SMILES	ClpP mod	RORg inh	PINK1 expr mod	VP16 counter	Sfp inh	Epigenetic derep
Cn1c(COc2ccc(Cl)cc2)nnc1SCC(=O)NC1CCCC1	·	-8%	3%	-4%	12%	·
Cc1ccc(N2C(=O)C(CC(=O)Nc3ccccc3)N(CCC3=CCCCC3)C2=O)cc1 (stereo unspecified)	-3%	·	4%	·	·	4%
CC1=C(C(=O)NCc2ccccc2Cl)C2(CCCCCC2)OC1=O	1%	·	0%	·	·	-1%
COc1ccc2[nH]c(=O)c(C(c3nnnn3C3CCCC3)N(C)C3CCCCC3)cc2c1 (stereo unspecified)	?	1%	1%	2%	8%	5%
Cc1occc1C(=O)Nc1sc2c(c1C(N)=O)CCCCC2	-17%	38%	-2%	?	25µM*	-1%
O=C(c1ccco1)N1CCN(C(c2ccccc2Cl)c2nnnn2Cc2cccs2)CC1 (stereo unspecified)	0%	?	-2%	2%	-8%	-1%
N=C(N)SCc1cccc2c(=O)cc(-c3ccccc3)oc12	-4%	·	-1%	·	·	·
Nc1cc(=O)[nH]c(=S)n1-c1ccccc1	-3%	17%	0%	-1%	?	2%
N#CC(=C=[N-])c1nc2ccccc2nc1-[n+]1cccc(NC(=O)c2ccc(F)cc2)c1	·	-1%	·	-2%	-20%	2%
CC1(C)CC(=O)C(C=NCCN2CCN(C(=S)NC3CCCCC3)CC2)=C(O)C1	-2%	25%	1%	-10%	79µM*	-1%
NCCc1nnc(SCC(=O)c2ccc(Cl)cc2)o1	1%	8%	2%	6%	56µM*	0%
Cc1cc(SCC(=O)c2cccs2)n2nc(C)c(-c3ccc(Cl)cc3)c2n1	21%	1µM*	5%	?	-6%	2%
O=S(=O)(c1cccs1)N1CCN(CC(O)COc2cc(Cl)ccc2Cl)CC1 (stereo unspecified)	0%	-10%	-1%	18µM*	-24%	-4%
O=c1cnnc(N/N=C/c2ccccn2)[nH]1	0%	-1%	0%	8%	8%	1%
Cc1ccc(NC(=O)C2=C(O)c3sccc3N(C)S2(=O)=O)cc1	1%	29%	3%	-8%	18%	-1%
O=CN1N=C(c2ccccc2)CC1c1ccc(Cl)cc1 (stereo unspecified)	·	-5%	0%	-2%	10%	·
CN(CCC#N)c1ccc(/C=C(\C#N)c2ccccn2)cc1	1%	10µM*	-1%	10µM*	-6%	0%
CC(C)(C)c1ccc(CSc2nc(N)cc(=O)[nH]2)cc1	-1%	-45%	2%	7.9µM*	-11%	·
COc1ccc(-c2cn3c(C)c(C(=O)Nc4cccc(C)n4)sc3n2)cc1	-11%	7.1µM*	9%[38.3 µM]	11µM*	40µM*	2%
COCCn1c(-c2ccc(OC(F)(F)C(F)C(F)(F)F)cc2)nc2c1c(=O)[nH]c(=O)n2CC(C)C (stereo unspecified)	28µM*	7%	6%	-6%	?	2%
CN1CCc2c(sc(/N=C/c3cc(C(C)(C)C)ccc3O)c2C#N)C1	·	-2%	0%	1%	71µM*	1%
Fc1ccc(C2=CC(c3ccc(Br)o3)n3ncnc3N2)cc1 (stereo unspecified)	32µM*	?	1%	?	-101%	-10%
Cc1cc(Nc2ccc(Br)c(C)c2)n2nc(-c3ccco3)nc2n1	?	·	0%	·	·	-3%
O=C(O)CCNC(=S)Nc1cccc(F)c1	-1%	-7%	0%	0%	2%	-1%

Bioassay records: PubChem, National Center for Advancing Translational Sciences (NCATS)
